Results as given in PubChem BioAssay (EPA / NIEHS).
Records with an inconclusive call do not appear. Calls of active or inactive are those of the source. How the source made its calls: active means hit-call score of the fitted dose curve at least 0.9, where 1 is the maximum; inconclusive means response in the unintended direction; inactive means score below 0.9.

Test: TOX21_p53_BLA_p2_viability: Viability Assessment in the Tox21 HCT-116 p53 Agonism Beta-lactamase Assay, Phase 2 (AID 2283591);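 further: compound exposure lasted 16 h at 37 °C; actives lower the ATP signal meaning cytotoxicity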
Method in brief: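 Cytotoxicity readout: CellTiter-Glo ATP luminescence, 30 min at room temperature, after the beta-lactamase read. Cells were HCT116 exposed 16 h at 37C to compounds pin-transferred at 217-fold dilution from DMSO stocks.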

| SMILES | outcome | AC50 |
| --- | --- | --- |
| CCCCCCCCCCC(=O)O | inactive |  |
| O=C(O)Cc1cccc(-c2cc(CCCCCCc3ccc(O[C@H]4O[C@H](CO)[C@@H](O)[C@H](O)[C@@H]4O)c(-c4cccc(CC(=O)O)c4)c3)ccc2O[C@H]2O[C@H](CO)[C@@H](O)[C@H](O)[C@@H]2O)c1 | inactive |  |
| Nc1cccc(S(=O)(=O)O)c1 | inactive |  |
| CCC(CC)(CC(=O)Nc1cccc(/C=C/c2nc(C3CCC3)cs2)c1)C(=O)O | inactive |  |
| Clc1ccc2c(c1)CCc1cccnc1C2=C1CCNCC1 | inactive |  |
| C=Cc1ccccc1 | inactive |  |
| CCCCC(CC)COC(=O)C(C#N)=C(c1ccccc1)c1ccccc1 (stereo not given) | inactive |  |
| Cc1cc(N)c2cc(NC(=O)Nc3ccc4nc(C)cc(N)c4c3)ccc2n1 | inactive |  |
| CC(C)OC(=O)C(C)N(C(=O)c1ccccc1)c1ccc(F)c(Cl)c1 (stereo not given) | inactive |  |
| NC(N)=NC(=O)Cc1c(Cl)cccc1Cl | inactive |  |
| CC(C)CN(C[C@@H](O)[C@H](Cc1ccccc1)NC(=O)O[C@H]1CO[C@H]2OCC[C@H]21)S(=O)(=O)c1ccc(N)cc1 | inactive |  |
| O=C1c2ccccc2Cc2ccccc21 | inactive |  |
| Cc1c(O)c(=O)ccn1C | inactive |  |
| CCCC1([C@H](O)C/C=C/[C@H]2[C@H](O)CC(=O)[C@@H]2CCCCCCC(=O)OC)CCC1 | inactive |  |
| CCCCCCCCCCCCCCCC[N+](C)(C)CCN(Cc1ccc(OC)cc1)c1ncccn1 | inactive |  |
| COc1cc(NC(C)CCCN)c2ncccc2c1 (stereo not given) | inactive |  |
| O=C(O)COc1ccc(C(=O)c2cccs2)c(Cl)c1Cl | inactive |  |
| CC(C)N1CCN(c2ccc(OC[C@H]3CO[C@](Cn4cncn4)(c4ccc(Cl)cc4Cl)O3)cc2)CC1 | inactive |  |
| COc1cc2c(cc1OC)-c1cc(=Nc3c(C)cc(C)cc3C)n(C)c(=O)n1CC2 |  | 39 µM (active) |
| Nc1nc(-c2ccccc2)c(Br)c(=O)[nH]1 | inactive |  |

| SMILES | outcome | AC50 |
| --- | --- | --- |
| Cc1cc(CC(=O)O)c(C)n1-c1ccc(Cl)cc1 | inactive |  |
| c1ccncc1 | inactive |  |
| OCC1O[C@@H](O[C@@H]2C(CO)OC(O)C(O)C2O)C(O)C(O)C1O (stereo not given in full) | inactive |  |
| CCNC(=O)N1CCN(CCCC(c2ccc(F)cc2)c2ccc(F)cc2)CC1 | inactive |  |
| CN1CCN(CCC=C2c3ccccc3Sc3ccc(S(=O)(=O)N(C)C)cc32)CC1 | inactive |  |
| C=CCCC | inactive |  |
| COC(=O)C1=C(C)NC(C)=C(C(=O)O[C@@H]2CCCN(Cc3ccccc3)C2)[C@@H]1c1cccc([N+](=O)[O-])c1 | inactive |  |
| CCCC[P+](C)(CCCC)CCCC | inactive |  |
| O=C(O[C@H]1CN2CCC1CC2)N1CCc2ccccc2[C@@H]1c1ccccc1 | inactive |  |
| S=c1nccc[nH]1 | inactive |  |
| CCOc1ccc(NC(C)=O)cc1N | inactive |  |
| CCOC(=O)NNc1ccc(N(CC)CC(C)O)nn1 (stereo not given) | inactive |  |
| O=C(O)c1ccc(OCCCOc2ccc(C(=O)O)cc2)cc1 | inactive |  |
| CCCCCCCCCCCC(=O)OC[C@@H](O)[C@H]1OC[C@H](OCCO)[C@H]1OCCO | inactive |  |
| CCCCCC1Nc2cc(C(F)(F)F)c(S(N)(=O)=O)cc2S(=O)(=O)N1 (stereo not given) | inactive |  |
| Cc1c(C(=O)O)cccc1[N+](=O)[O-] | inactive |  |
| CC(C)(C)NC[C@H](O)COc1ccccc1C1CCCC1 | inactive |  |
| O=P(O)(O)C(Sc1ccc(Cl)cc1)P(=O)(O)O | inactive |  |
| c1ccc(CNCCNCc2ccccc2)cc1 | inactive |  |
| CCOC(=O)c1cnc2c(cnn2CC)c1NN=C(C)C | inactive |  |
